For some of these results: Results with a measured potency or affinity are listed apart. The source made the active and inactive calls. Unless noted, the limit is not given here; nearly all actives have IC50 up to about 0.91 µM.
Target: Protein kinase 7 (PK7), Plasmodium falciparum 3D7 (PF3D7_0213400) (UniProt Q7YTF7)
Assay: inhibition of Plasmodium PK7 catalytic activity – biochemical, TCAMS antimalarial set, Kinase-Glo luminescence (AID 1159587; call rule not given here)
Settings: recombinant PfPK7, Kinase-Glo ATP depletion luminescence

Protein kinase 7 (PK7), Plasmodium falciparum 3D7 (PF3D7_0213400), sequence (Q7YTF7 1-343): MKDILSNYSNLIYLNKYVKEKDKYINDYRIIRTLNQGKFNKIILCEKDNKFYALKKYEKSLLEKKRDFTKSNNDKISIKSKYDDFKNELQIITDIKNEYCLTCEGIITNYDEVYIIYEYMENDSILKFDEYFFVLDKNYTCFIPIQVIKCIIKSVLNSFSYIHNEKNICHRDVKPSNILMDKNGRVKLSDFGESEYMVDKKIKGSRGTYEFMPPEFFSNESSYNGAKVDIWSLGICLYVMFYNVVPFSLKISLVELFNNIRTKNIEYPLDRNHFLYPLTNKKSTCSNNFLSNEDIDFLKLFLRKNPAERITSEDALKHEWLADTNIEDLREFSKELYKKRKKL

outcome, inactive:
CCN(CC)CCN(Cc1ccc(-c2ccc(C(F)(F)F)cc2)cc1)C(=O)Cn1c(CCc2c(F)ccc(F)c2F)nc(=O)c2ccccc21, Cc1noc(C)c1-c1ccc2c(Nc3ccccc3C(C)(C)C)c(C(=O)NCc3ccc4c(c3)OCO4)cnc2c1, CN1CCN(c2ccc(-c3cc(-c4cc(F)c(F)c(F)c4)cnc3N)cc2)CC1, Cc1cc(NC(=O)c2cccs2)ccc1OC1CCN(Cc2ccc(F)cc2)C1 (centres undefined), CCNc1cc(C(=O)N[C@@H](Cc2ccccc2)[C@H](O)CNC2(CC)CCCCC2)cc(N2CCCCS2(=O)=O)c1, Cc1csc(-c2nc(NCc3cccnc3)ncc2-c2ccsc2)n1, COc1ccc(C=NNc2cc(C)nc3ccc(OC)cc23)c(OC)c1, O=C(c1ccc(F)c(F)c1)N1CCOC(CCN2CCC(c3ccccc3)CC2)(c2ccc(Cl)c(Cl)c2)C1 (centres undefined), COc1ccc2nccc([C@@H](O)CN3CCC(NC(=O)/C=C/c4ccc5[nH]c(=O)ccc5c4)CC3)c2c1, COc1ccccc1CCNc1nc(C)cc(N[C@@H](Cc2ccccc2)C(=O)NCCCOC(C)C)n1, COc1ccccc1-c1cccc(Nc2c(Nc3ccc(Cl)cc3)c(=O)c2=O)c1, Cc1cc(-c2ccc(NC(=O)c3coc4ccc(N5C[C@@H](C)N(C)[C@@H](C)C5)cc34)cc2C)cc(C)n1, CCCCCC(C)C(C)c1cc(OC(N)=O)c2c(c1)OC(C)(C)C=C2c1ccncc1 (centres undefined), Cc1cc(N[C@@H](Cc2ccccc2)C(=O)NCCOc2ccccc2)nc(NCCc2ccc(F)cc2)n1, COc1cccc(Nc2nc(NCCO)c3ccccc3n2)c1, COc1ccc(C(C(=O)NC2CCN(C[C@H](O)c3ccnc4ccc(OC)cc34)CC2)N2CCN(c3ccc([N+](=O)[O-])cc3)CC2)cc1 (some centres undefined), CC(C)COc1ccc(Cl)cc1Cc1ccc(-c2nc3ccc(F)cc3[nH]2)o1, COc1ccccc1NC(=O)OC(COc1ccc(N)cc1)CN1CC=C(c2ccccc2)CC1 (centres undefined), COCCn1c(C)cc(C(=O)CN2C(=O)NC(C)(c3ccc(C(C)(C)C)cc3)C2=O)c1C (centres undefined), COc1ccc2ncc(Cl)c(CCN3CCC(NCc4ccc5c(n4)NC(=O)CO5)CC3)c2c1, NC(=NCCCc1ccccc1)c1cccc(C(N)=NCCCc2ccccc2)n1, COc1cc2nc(C)nc(Nc3ccc(Cc4ccccc4)cc3)c2cc1OC, COc1ccc(-c2nonc2NC(=O)c2ccc(OC(C)C)cc2)cc1OC, CCc1c(CCNCCCCCCNCCc2ccc(Br)cc2)ccc(O)c1O

Target: Calcium-dependent protein kinase 4 (Plasmodium falciparum (isolate 3D7)) (UniProt Q8IBS5)
Sequence (Q8IBS5 whole entry, looked up): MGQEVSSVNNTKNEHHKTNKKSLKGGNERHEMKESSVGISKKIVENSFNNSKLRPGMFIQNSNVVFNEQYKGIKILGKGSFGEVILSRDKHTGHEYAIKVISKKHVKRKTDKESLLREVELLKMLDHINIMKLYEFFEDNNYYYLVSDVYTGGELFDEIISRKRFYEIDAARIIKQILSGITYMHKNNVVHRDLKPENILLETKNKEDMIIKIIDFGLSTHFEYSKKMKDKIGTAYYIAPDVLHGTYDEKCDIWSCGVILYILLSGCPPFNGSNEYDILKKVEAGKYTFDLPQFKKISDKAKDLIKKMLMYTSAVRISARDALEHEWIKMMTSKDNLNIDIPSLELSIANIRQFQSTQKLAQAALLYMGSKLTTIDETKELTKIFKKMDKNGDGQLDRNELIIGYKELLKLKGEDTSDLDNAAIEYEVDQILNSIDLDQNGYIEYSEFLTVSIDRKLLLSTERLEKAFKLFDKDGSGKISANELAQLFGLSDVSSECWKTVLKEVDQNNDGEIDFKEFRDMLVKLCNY
Assay: PfCDPK4 kinase inhibitors, biochemical, TCAMS library (AID 1159588)
Settings: recombinant PfCDPK4, Kinase-Glo ATP depletion luminescence

outcome, inactive:
CN(C)CCOc1cc(O)c2c(c1)OC(C)(C)C=C2c1cccs1, COc1ccc(Nc2nccc(N3CCC(NC(=O)Nc4ccc5c(c4)OCO5)C3)n2)cc1 (centres undefined), O=C(NCCCCN1CCN(c2cccc(Cl)c2Cl)CC1)c1ccc2c(c1)CCN(C1CCC1)CC2, CNC(=O)c1cnc(Nc2ccc(N3CCN(C)CC3)cc2)nc1Nc1cccc(OC)c1, CC(C)n1ncc2c(C(=O)N3CCCC4CCCCC43)cc(C3CC3)nc21 (centres undefined), O=C(Nc1cc(C(F)(F)F)cc(C(F)(F)F)c1)c1cc(C(F)(F)F)cc(C(F)(F)F)c1, CC(C)c1sc(N2CCN(C)CC2)nc1C(=O)Nc1ccc(F)cc1C(F)(F)F, O=C(NCCc1ccccc1)[C@H](Cc1ccccc1)Nc1ccnc(NCC2CCCCC2)n1, C=CCc1cc(OC)ccc1OCCCOc1c(C)nc(N)nc1N, COc1cc(Nc2nccc(N3CCC(NC(=O)c4cccc(C#N)c4)C3)n2)cc(OC)c1OC (centres undefined), Cc1ccc(NC(=O)c2ccc3ncccc3c2)cc1OC1CCN(Cc2ccsc2)CC1, COc1cccc(N(CCCN2C(=O)c3cccc4cccc(c34)C2=O)C(=O)c2ccccc2C)c1, Cc1cccc2[nH]c(-c3ccc(-c4cccc(CN5CCC(CO)CC5)c4)s3)nc12, Nc1nc(N)c2c(Oc3cccnc3)cccc2n1, COc1cc2nc(Nc3ccc(C)cc3)nc(Nc3ccc(C)cc3)c2cc1OC, Cc1cc(N[C@@H](Cc2ccccc2)C(=O)NCCc2ccccc2)nc(NCC2CCCCC2)n1, CCN(CC)CCN(Cc1ccc(-c2ccc(C(F)(F)F)cc2)cc1)C(=O)Cn1c(CCc2c(F)ccc(F)c2F)nc(=O)c2ccccc21, Cc1noc(C)c1-c1ccc2c(Nc3ccccc3C(C)(C)C)c(C(=O)NCc3ccc4c(c3)OCO4)cnc2c1, CN1CCN(c2ccc(-c3cc(-c4cc(F)c(F)c(F)c4)cnc3N)cc2)CC1, Cc1cc(NC(=O)c2cccs2)ccc1OC1CCN(Cc2ccc(F)cc2)C1 (centres undefined), CCNc1cc(C(=O)N[C@@H](Cc2ccccc2)[C@H](O)CNC2(CC)CCCCC2)cc(N2CCCCS2(=O)=O)c1, Cc1csc(-c2nc(NCc3cccnc3)ncc2-c2ccsc2)n1, COc1ccc(C=NNc2cc(C)nc3ccc(OC)cc23)c(OC)c1, O=C(c1ccc(F)c(F)c1)N1CCOC(CCN2CCC(c3ccccc3)CC2)(c2ccc(Cl)c(Cl)c2)C1 (centres undefined), COc1ccc2nccc([C@@H](O)CN3CCC(NC(=O)/C=C/c4ccc5[nH]c(=O)ccc5c4)CC3)c2c1, COc1ccccc1CCNc1nc(C)cc(N[C@@H](Cc2ccccc2)C(=O)NCCCOC(C)C)n1, COc1ccccc1-c1cccc(Nc2c(Nc3ccc(Cl)cc3)c(=O)c2=O)c1, Cc1cc(-c2ccc(NC(=O)c3coc4ccc(N5C[C@@H](C)N(C)[C@@H](C)C5)cc34)cc2C)cc(C)n1, CCCCCC(C)C(C)c1cc(OC(N)=O)c2c(c1)OC(C)(C)C=C2c1ccncc1 (centres undefined), Cc1cc(N[C@@H](Cc2ccccc2)C(=O)NCCOc2ccccc2)nc(NCCc2ccc(F)cc2)n1, COc1cccc(Nc2nc(NCCO)c3ccccc3n2)c1, COc1ccc(C(C(=O)NC2CCN(C[C@H](O)c3ccnc4ccc(OC)cc34)CC2)N2CCN(c3ccc([N+](=O)[O-])cc3)CC2)cc1 (some centres undefined), CC(C)COc1ccc(Cl)cc1Cc1ccc(-c2nc3ccc(F)cc3[nH]2)o1, COc1ccccc1NC(=O)OC(COc1ccc(N)cc1)CN1CC=C(c2ccccc2)CC1 (centres undefined), COCCn1c(C)cc(C(=O)CN2C(=O)NC(C)(c3ccc(C(C)(C)C)cc3)C2=O)c1C (centres undefined), COc1ccc2ncc(Cl)c(CCN3CCC(NCc4ccc5c(n4)NC(=O)CO5)CC3)c2c1, NC(=NCCCc1ccccc1)c1cccc(C(N)=NCCCc2ccccc2)n1, COc1cc2nc(C)nc(Nc3ccc(Cc4ccccc4)cc3)c2cc1OC, COc1ccc(-c2nonc2NC(=O)c2ccc(OC(C)C)cc2)cc1OC, CCc1c(CCNCCCCCCNCCc2ccc(Br)cc2)ccc(O)c1O
